# Screening data: PubChem, Broad Institute
# aSyn UTR act – Activators via SNCA 5'UTR binding, MLPCN; alpha-synuclein 5'UTR reporter, activators screen; activity score, % (tested at 7.5 µM), hits read low; actives 7.1% (n = 300,000); AID 1814, 2009; in the data active = activity score below about -60%
# Starred values were filed as active, the others as inactive. These entries were drawn from the full list.
SMILES,aSyn UTR act
O=C(Nc1ccc2nccnc2c1)c1cnccn1,-78.7*
CCOc1ccc(NC(=O)C(=S)NC2CCCCC2)cc1,-192.2*
Cc1ccc(NC(=S)Nc2cccc3ccccc23)cc1,-65.3*
Cc1cccc2c1cnn2C(=O)Nc1ccccc1Br,-125.1*
CN=c1scc(-c2ccc(OC)cc2)n1/N=C(\C)c1cccnc1,-156.0*
Cc1cccc(N2C(=O)c3cccc4c(N5CCCCC5)c([N+](=O)[O-])cc(c34)C2=O)c1C,61.7
N#C/C(=C\c1ccc(-c2nc3ccccc3s2)o1)C(N)=O,-71.4*
COc1ccc(NC(=O)c2cccc(F)c2)cc1Cl,-205.6*
CCN1C(=O)/C(=C/c2nc3ccccc3c(=O)n2-c2ccc(C)cc2)c2ccccc21,-138.8*
Cc1cccc(Nc2nc(-c3ccc(O)c(O)c3)cs2)n1,-224.2*
CC(=O)c1csc(Nc2ccccc2Cl)n1,-121.3*
CCOc1ccccc1NC(=O)c1oc2ccccc2c1NC(=O)C1CCCO1 (centres undefined),-63.1*
COc1ccccc1-c1cnn2c(NCCc3ccccc3)cc(C)nc12,-111.8*
Cn1cccc1CNC(=O)Nc1ccc(Cl)cc1,-115.5*
O=C(NNC(=S)Nc1ccc(Cl)cc1)c1cccs1,-124.7*
S=C(Nc1ccccc1)Nc1ccc(Cl)cc1Cl,-91.2*
CCOc1ccc(NCc2nc3ccccc3n2CCOc2ccccc2)cc1,-66.7*
S=C(N/N=C/c1ccco1)NC1CC2CCC1C2 (centres undefined),-89.5*
Cc1cccc2cc(C#N)c(NCc3ccccc3)nc12,-76.4*
O=c1c2ccccc2nnn1CSc1nnc2ccccn12,-92.9*
O=C(Nc1nc2cc3c(cc2s1)OCCO3)c1ccc([N+](=O)[O-])o1,-301.1*
CN(c1ccc(C(=O)NCCSC(C)(C)C)cc1)S(C)(=O)=O,-81.1*
COc1cc(NC(=O)c2ccc([N+](=O)[O-])o2)ccc1NC(=O)c1cccs1,-82.2*
Cc1nnc(-c2ccccc2)c(=O)n1/N=C/c1c(O)ccc2ccccc12,83.1
CCN(CC1CCCO1)C(=O)c1cc(COc2cc(C)c(Cl)c(C)c2)on1 (centres undefined),-129.0*
SMILES,aSyn UTR act
CCCCCCCCCCOC(=O)Cn1c(COc2ccccc2OC)[n+](C)c2ccccc21,80.6
O=C(Cc1ccc(Br)cc1)Nc1ncc([N+](=O)[O-])s1,-104.6*
CCCn1nnc(NC(=O)c2cccc(Cl)c2)n1,-64.4*
Cc1cnc(NC(=O)c2sc3ccccc3c2Cl)s1,58.6
COc1ccc(NC(=O)Nc2ccc3c(c2)CCC3)cc1,-149.0*
COc1ccc2oc3ccccc3c(=O)c2c1,-161.5*
C/C(CC(C)C)=N\NS(=O)(=O)c1ccc(C)c([N+](=O)[O-])c1,50.7
O=C(COC(=O)CCN1C(=O)/C(=C\C=C\c2ccccc2)SC1=S)Nc1ccc(Br)cc1,64.8
COc1ccc(NC(=O)c2cc([N+](=O)[O-])ccc2O)cc1,85.1
Cc1ccc(S(=O)(=O)C2(C(=O)Nc3ccc(C(C)C)cc3)CC2)cc1,-77.0*
CCOc1ccc(CNc2ccc3c(c2)ncn3C(C)(C)C)cc1,-84.4*
COc1ccc(NCc2ccc(OC)c(OC)c2)cc1,-105.0*
N#C/C(=C(/O)COc1ccccc1)c1nc2ccccc2s1,-63.1*
O=C(Nc1ccc2c(c1)OCCO2)C(=O)NC1CC1,-74.2*
COC(=O)c1ccc(CN2C(=O)NC(Cc3c[nH]c4ccccc34)C2=O)cc1 (centres undefined),-95.5*
Cc1ccc(C)c(Cn2nnc(C(=O)Nc3ccc4c(c3)OCCO4)c2N)c1,-106.5*
COc1cccc(NC(=O)c2cc3ccccc3cc2OC)c1,-150.9*
COc1cc(-c2nc3ccc(N4CCN(C)CC4)cc3[nH]2)cc(OC)c1OC,-101.8*
CCN(CC)c1ccc(/C=C2\SC(N)=NC2=O)cc1,-113.8*
COCc1nc2oc3ccc(F)cc3c(=O)c2cc1C(=O)OC,-108.3*
O=C(NCCc1ccccc1)c1ccccc1NS(=O)(=O)N1CCCC1,-88.1*
CCN(C(=O)c1ccco1)c1nnc(-c2cccnc2)s1,-136.8*
COc1ccc(NC(=O)Nc2nnc(C(C)C)s2)cc1,-134.9*
CC1CCCC2(C1)NC(=S)c1c(sc3c1CCCC3)N2 (centres undefined),-62.7*
C/C(=N\Nc1ccc([N+](=O)[O-])cc1)c1cc2ccccc2o1,-72.6*
SMILES,aSyn UTR act
Cc1c(-c2ccccc2)nnn1-c1ccc(F)cc1F,-93.1*
Nc1nc(Cl)nc2c1ncn2C1CC(O)C(CO)O1 (centres undefined),87.1
CC(=O)N(C(C)=O)c1ncc2c([nH]c3ccccc32)c1C#N,64.8
COc1cc(C(=O)/C=C/c2cccnc2)ccc1O,-106.7*
O=C(Nc1ccn(Cc2ccccc2)n1)c1ccc(F)cc1,-120.1*
Cc1nc(SCC(=O)N2CCc3ccccc32)n[nH]1,-67.9*
Cc1ccccc1NC(=O)c1csc2c1CCCC2,-67.2*
CCOC(=O)CN1C(=O)S/C(=C/C=C/c2ccc(N(C)C)cc2)C1=O,-165.3*
Cc1cccc(NC(=O)c2ccc3nccnc3c2)n1,-75.9*
Cc1ccc(NC(=O)c2ccc(CSc3ccccn3)cc2)cc1,-92.9*
CC(C)c1ccc(Nc2nnc(SCC(=O)Nc3ncc(S(=O)(=O)c4ccc([N+](=O)[O-])cc4)s3)s2)cc1,-66.5*
COc1ccc(NC(=O)Nc2nnc(-c3ccncc3)s2)cc1,-100.4*
O=C(CSc1ccc2ccccc2c1Br)Nc1cccc(S(=O)(=O)NC2=NCCCCC2)c1,64.1
COc1ccc(C(=O)Cc2ccc(OC)c(OC)c2)cc1,-109.4*
COc1ccc(C(=O)NC(=S)Nc2ccccc2F)cc1,-198.8*
CC(=O)NCCc1nc2cc(NC(=O)c3ccccc3Cl)ccc2n1C,-61.9*
CC(NC(=O)CCl)c1ccccc1Br (centres undefined),-98.7*
Cc1cc(C(=O)COc2ccccc2[N+](=O)[O-])c(C)n1C1CC1,-130.9*
O=C(Nc1ccc(CN2CCCCC2)cc1)c1ccc(Br)o1,-75.8*
Cc1cccc(NC(=S)N/N=C/c2c[nH]c3ccccc23)c1,-64.9*
S=C(Nc1ccccc1)c1nc2ccccc2s1,-170.2*
Cc1cc(C)cc(NC(=O)/C=C/c2ccc([N+](=O)[O-])s2)c1,-243.9*
Cc1cccnc1NC(=O)c1ccc(OCc2c(C)noc2C)cc1,-81.1*
CN1CCN(CCCNC(=O)c2cc3c(=O)n(C)c4ccccc4c3s2)CC1,-73.8*
COc1ccc(CNC(=O)C2COc3ccccc3O2)cc1 (centres undefined),-62.5*
SMILES,aSyn UTR act
CCC1(C)Cc2ccccc2-c2nc(NCCO)n(-c3ccc(C)cc3)c(=O)c21 (centres undefined),-63.2*
O=[N+]([O-])c1cccc(-c2nc3ccc([N+](=O)[O-])cc3[nH]2)c1,-142.3*
COc1ccc(C(=O)Nc2ccc3ccccc3n2)cc1OC,-139.3*
Nc1nc2c(s1)CCc1c-2cnn1-c1ccccc1,-79.7*
Cc1cc(-n2c(C)cc(C(=O)CCl)c2C)no1,118.8
CC1(C)N=C(N)N=C(N)N1c1ccc(OCCCOc2ccccc2)c(Cl)c1,78.3
Cc1cc(C)c2ccc(N)nc2c1O,64.7
Nc1nc(COc2ccc(Cl)cc2)cs1,-93.0*
COc1ccc(NC(C)=O)cc1S(=O)(=O)Nc1ccccc1C(=O)NCCc1ccccc1,-127.6*
O=C(NC1CCCCCC1)C(=O)NC1CCCC1,-66.5*
O=C(CN1CC(=O)Oc2ccccc21)OCC(=O)c1cccc(Br)c1,-65.6*
Cc1cc([N+](=O)[O-])ccc1NC(=O)c1cccc(NC(=O)C(C)C)c1,-98.8*
CC(C)(C)C(=O)OCc1nc(-c2ccc(Cl)cc2)cs1,-133.1*
O=C(c1ccc(-c2ccccc2)cc1)N1CCCC1,-87.7*
O=[N+]([O-])c1ccc(-c2cc(-c3ccc(Cl)cc3)n[nH]2)cc1,-74.6*
